Drawing on PubChem BioAssay (NCI), this text covers growth for 40 compounds.

About 83,000 compounds went through this panel and 20% of them were active in at least one assay; those are over-represented in the sample as a whole.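 Method: cells in 96-well plates; compound added at one concentration; 48 h incubation; percent growth measured; values under 10 scored active.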 Calls of active or inactive are those of the source.

In the assay the test system is SK-MEL-5 melanoma. The assay can be described thus: NCI-60 one-dose screen, 48 h (100 = growth as untreated, 0 = no growth, -100 = all killed). The conditions noted are these: 10 µM unless noted. Here is the method: Growth inhibition of the SK-MEL-5 human tumor cell line is measured as a screen for anti-cancer activity. Cells are grown in 96 well plates and exposed to the test compound for 48 hours. Compounds are tested at a single concentration, which is 10^-5 M for most compounds. The reported endpoint is percent growth (GI% or GIPRCNT), where numbers from 0 - 100% represent growth inhibition, and numbers from -100% - 0 represent cell death. For example, a value of 40 represents 60% growth inhibition. A value of 0 means no net growth occurred over the course of the experiment. A value of -40 indicates 40% of cells at the beginning of the experiment died by the end of the experiment. A value of -100 means all cells are dead at the end of the experiment.
NCI-60 Human Tumor Cell Lines Screen was performed using the standard one-dose NCI protocol, which is described in more detail at https://dtp.cancer.gov/discovery_development/nci-60/default.htm.
Compounds with GIPRCNT values below 10 were considered active. Activity score was based on GIPRCNT using the following formula: […]
Score is 0 for GIPRCNT values of 100 or above, 50 for GIPRCNT values of 0, and 100 for GIPRCNT values of -100.
For the compound `CS(=O)(=O)c1ccc2c(c1)c1c(n2S(=O)(=O)c2ccc(Cl)cc2)CCCC1`, the growth is 26.7% (inactive).
The value for `C=CCn1c(SCC(=O)Nc2cccc(C(=O)/C=C/c3ccc(Cl)cc3)c2)nc2ccccc2c1=O` was 99.1% (inactive).
The same measure for `CC(C)=CCC[C@](C)(O)[C@H]1CC[C@]2(C)[C@@H]1CC[C@@H]1[C@@]3(C)CCC(NC(=O)c4ccccc4C(=O)O)C(C)(C)[C@@H]3CC[C@]12C` (stereo not given in full): 55.4% (inactive).
The same measure for `CC(=O)NC(C)(C)C(=O)N1CCC[C@H]1C(=O)NC(C)(C)C(=O)N[C@@H](C)C(=O)NC(C)(C)C(=O)NC(C)(C)C(=O)N[C@@H](CCC(N)=O)C(=O)NC(C)(C)C(=O)N[C@H](C(=O)NC(C)(C)C(=O)NCC(=O)N[C@@H](CC(C)C)C(=O)NC(C)(C)C(=O)N1CCC[C@H]1C(=O)N[C@H](C(=O)NC(C)(C)C(=O)NC(C)(C)C(=O)N[C@@H](CCC(N)=O)C(=O)N[C@@H](CCC(N)=O)C(=O)N[C@H](CO)Cc1ccccc1)C(C)C)C(C)C`: -45.7% [4.25 µM] (active); for `COc1ccc(/C=N/Nc2nc(Nc3ccccc3)nc(Nc3ccc(S(N)(=O)=O)cc3)n2)cc1`: 74.6% (inactive).
`COc1ccc(-c2cc(-c3cccc4ccccc34)n3c(n2)nc2ccccc23)cc1`: the growth is 30.4% (inactive).
With `C=CCn1c(SCC(=O)c2ccc(OC)cc2)nnc1-c1ccc(OC)cc1`, the growth is -20% (active).
The value for `COc1cc(O)c2c(c1)[C@H]1O[C@@H]1C[C@H](O)[C@H](O)C(=O)/C=C\C[C@H](C)OC2=O` was 7.59% (active); that for `COc1c([C@@H](CC(C)C)OC(C)=O)ccc2c1C(=O)OCc1cc(C)cc(O)c1O2` was 8.29% (active).
The same measure for `O=C1CSC(=O)N1Cc1cc2ccccc2nc1Cl`: 99.7% (inactive).
For `O=C(CCCCCCN1CC(=O)N2[C@@H](c3cc(F)cc(F)c3)c3[nH]c4ccccc4c3C[C@H]2C1=O)NO`, the growth is 47.2% (inactive).
The value for `CCOC(=O)Nc1cccc(-n2cnc3cc(-c4ccc(O)cc4)ccc32)c1` was 9.15% (active).
The same measure for `COc1ccc(-c2ccnc3c(C#N)c(Nc4ccccc4)nn23)cc1OC`: 74.2% (inactive); for `O=C(NCCCNc1cc(-c2cn(-c3ccccc3)nc2-c2cccc(O)c2)ccn1)Nc1cc(C(F)(F)F)cc(C(F)(F)F)c1`: 55.7% (inactive).
The same measure for `O=C(c1ccc(O)cc1)[C@@H]1[C@@H]2CCCN2[C@@]2(C(=O)N(C(=O)c3ccc(F)cc3)c3ccccc32)[C@H]1c1ccc(F)cc1`: 95% (inactive).
With `O=c1[nH]c(CCl)nc2c1cnn2-c1ccccc1`, the growth was 99% (inactive).
Take `COc1cc2c3c(n(CCCNC4CCCCC4)c(=O)c2cc1OC)-c1cc2c(cc1C3=O)OCO2`: the growth is 97.2% (inactive).
Regarding `CC1(C)CC[C@]2(C(=O)N3CCCNCC3)CC[C@]3(C)C(=CC[C@@H]4[C@@]5(C)CCC(=O)C(C)(C)[C@@H]5CC[C@]43C)[C@H]2C1`, the growth is 102% (inactive).
With `C/C(=C(/C)C1CC1CCN(C(=O)c1ccc([N+](=O)[O-])cc1)S(=O)(=O)c1ccc(C)cc1)C1CCCCC1` (stereo not given), the growth is 99.4% (inactive).
The same measure for `COc1ccc([C@H]2[C@H](O)C(=O)N2c2cc(OC)c(OC)c(OC)c2)cc1O`: 0.345% (active).
The same measure for `O=S(=O)(NC1CC2CCC1C2)c1ccc2c(c1)C(=NO)c1cc(S(=O)(=O)NC3CC4CCC3C4)ccc1-2` (stereo not given): 93% (inactive); for `C#CCOc1ccc(/C=N/Nc2nc(-c3cc(Cl)ccc3Cl)cs2)cc1`: 97.8% (inactive); for `COc1ccc(-c2nnc(/N=C3/C(=O)Nc4ccc(Br)cc43)o2)cc1`: 98.8% (inactive).
The same measure for `Cc1nc(-c2cc3ccccc3c(N3CCN(C)CC3)n2)cs1`: 95.4% (inactive); for `COc1cc(-c2nc(SCc3ccc(C)cc3)[nH]c(=O)c2C#N)ccc1OCc1ccccc1`: 87.8% (inactive).
For the compound `O=C(Nc1cccc(Cl)c1)Nc1nc2ccc(-c3cccc4ccccc34)cc2s1`, the growth is 54.4% (inactive).
The same measure for `COc1cc2oc(-c3cccc(NC(=O)c4cc(NC(=O)[C@H](C)N)ccc4Cl)c3)cc(=O)c2c(OC)c1OC`: 86% (inactive).
The value for `O=C(O)CNS(=O)(=O)c1ccc(Oc2ccc(S(=O)(=O)NCC(=O)O)cc2)cc1` was 101% (inactive); that for `CCOC(=O)C1=C(C)Nc2nnc(Nc3ccccc3)n2C1c1ccccc1` (stereo not given) was 89.9% (inactive); that for `CN1CCN(c2ccc(C(=O)/C=C/c3ccc(Cl)c(C(F)(F)F)c3)cc2)CC1` was 74.3% (inactive).
The value for `O=C1c2c(c3c4cc(Br)ccc4[nH]c3c3ccc4ccccc4c23)C(=O)N1CCN1CCNCC1` was 91.4% (inactive).
`Oc1ccc(CSc2nnc(-c3ccc(Br)cc3)o2)c2cccnc12`: the growth was 12% (inactive).
The same measure for `COc1ccc2c(c1)c(-c1nn3c(=O)cc(-c4ccccc4)nc3s1)cn2C`: 38.7% (inactive); for `Cc1cc2nc(C(Cl)Cl)nc(-c3ccco3)n2n1`: 97.8% (inactive).
The value for `Cc1occc1-c1nc2s/c(=C\c3cn(-c4ccccc4)nc3-c3ccccc3)c(=O)n2n1` was 92.4% (inactive); that for `COc1ccc(C2C(C#N)=C(N)Oc3c2sc2ccc(C)cc32)cc1` (stereo not given) was 2.75% (active); that for `COc1cc(/C=N/n2cnc3oc(-c4ccccc4)cc3c2=N)cc(CN2CCCC2)c1O` was 91.5% (inactive).
In the case of `N#C/C(=C\c1ccc(N2CCCCC2)cc1)C(=O)Nc1sc2c(c1C#N)CCC2`, the growth is 98.7% (inactive).
The same measure for `COc1cc2oc(-c3cccc(NC(=O)c4cc(NC(=O)[C@H](C)NC(=O)OC(C)(C)C)ccc4C)c3)cc(=O)c2c(OC)c1OC`: 63.2% (inactive); for `NS(=O)(=O)Oc1ccc2nc(Nc3ccc(F)c(F)c3)ccc2c1`: 98.7% (inactive).
